A selection: hits, their analogues and other compounds. The true share with any hit is near 28%.
CYP2C9 inh = blockers of cytochrome P450 2C9 activity – biochemical, luminescence, ADME assay, primary screen; CYP2C9 Supersomes, luciferin-H conversion; inhibition, % at 5 µM; 96,000 tested, 20% active; AID 777, 2007;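 active = blocking of liver enzyme CYP2C9 beyond about 50% at 5 µM, limit read from the data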
CD11b adhes inh = inhibitors of CD11b/CD18 adhesion to fibrinogen, primary screen, K562 cells, luminescence; 93,000 tested, 0.54% active; inhibition, % at 10 µM; ATPlite luminescence; Mn2+ added to activate the integrin;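 active = primary inhibition of 50% or more at 10 µM, then 40% or more on retest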
Target sequence (P05107 whole entry, looked up, other chains not shown): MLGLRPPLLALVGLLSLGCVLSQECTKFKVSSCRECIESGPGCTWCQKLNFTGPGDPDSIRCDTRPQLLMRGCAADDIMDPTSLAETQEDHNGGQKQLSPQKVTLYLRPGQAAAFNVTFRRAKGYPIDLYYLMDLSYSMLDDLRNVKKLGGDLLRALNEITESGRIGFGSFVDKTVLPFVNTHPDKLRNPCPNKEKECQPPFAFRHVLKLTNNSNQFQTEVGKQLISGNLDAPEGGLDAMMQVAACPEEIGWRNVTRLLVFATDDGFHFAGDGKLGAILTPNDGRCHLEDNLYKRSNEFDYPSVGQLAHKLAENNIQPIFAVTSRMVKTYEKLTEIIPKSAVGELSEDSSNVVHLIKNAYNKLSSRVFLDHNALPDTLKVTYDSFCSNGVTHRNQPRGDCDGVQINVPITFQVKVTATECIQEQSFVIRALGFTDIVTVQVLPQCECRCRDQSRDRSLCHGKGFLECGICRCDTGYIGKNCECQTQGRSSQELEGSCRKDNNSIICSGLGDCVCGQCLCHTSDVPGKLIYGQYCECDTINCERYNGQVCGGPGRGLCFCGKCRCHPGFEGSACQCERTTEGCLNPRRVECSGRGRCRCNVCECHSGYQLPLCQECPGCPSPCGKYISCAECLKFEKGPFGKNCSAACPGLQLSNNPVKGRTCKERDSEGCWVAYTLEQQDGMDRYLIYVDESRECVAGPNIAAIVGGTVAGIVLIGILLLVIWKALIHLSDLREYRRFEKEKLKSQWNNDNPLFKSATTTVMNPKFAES
Mac1 fbg enh = enhancers of CD11b/CD18 adhesion to fibrinogen, primary screen, K562 cells, luminescence; Integrin beta-2 (Homo sapiens) + Integrin alpha-M (Homo sapiens), P05107+P11215; ATPlite luminescence; activation, % at 10 µM; 93,000 tested, 0.07% active; AID 1499, 2009;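 active = 10 µM primary screen giving 50% or more activity, confirmed by 40% or more on retest at that dose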
CYP2C19 inh = blockers of cytochrome P450 2C19 activity – biochemical, luminescence, ADME assay, primary screen. P33261. CYP2C19 Supersomes, luciferin-H EGE luminescence, 30 min. inhibition, % at 5 µM. 96,000 tested, 21% active. AID 778, 2007;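 active = CYP2C19 inhibition above a set limit at 5 µM in the primary screen, cut at about 50% in these data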
CYP2C19 act = human CYP2C19 activators, primary screen, biochemical, luminescence; 96,000 tested, under 10 active; activation factor at 5 µM; recombinant CYP2C19, luciferin-H EGE luminescence; hits give high values; 0 = fully inhibited enzyme, 1 = untreated enzyme;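 active = activation factor of at least 2 at 5 µM in the primary screen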
CYP2C9 act = human CYP2C9 activators, primary screen, biochemical, luminescence; Cytochrome P450 2C9 (Homo sapiens), P11712; recombinant CYP2C9, luciferin-H conversion; hits give high values; factor 1 = untreated enzyme, 0 = blocked; 96,000 tested, 1.4% active; activation factor at 5 µM;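 active = activation factor of 2 or more for CYP2C9 at a 5 µM dose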
Hits are given with their value.

For Cc1nc(SCC(=O)Nc2c(C)n(C)n(-c3ccccc3)c2=O)nc(C)c1C the results were CYP2C9 inh inactive, CYP2C19 inh inactive, CYP2C19 act inactive and CYP2C9 act inactive.
COCCNC(=O)c1cc(-c2cccc(OC)c2)on1 was read as CYP2C9 inh inactive, CD11b adhes inh inactive, Mac1 fbg enh inactive, CYP2C19 inh inactive, CYP2C19 act inactive and CYP2C9 act inactive.
For Cc1cc(C(=O)N2CCCc3ccccc32)no1 the results were CYP2C9 inh inactive, CYP2C19 inh inactive, CYP2C19 act inactive and CYP2C9 act inactive.
Screening CCCCN(CC)S(=O)(=O)c1ccc(C(=O)Nc2nnc(CSC)o2)cc1 returned CYP2C9 inh 81.8, CD11b adhes inh inactive, Mac1 fbg enh inactive, CYP2C19 inh inactive, CYP2C19 act inactive and CYP2C9 act inactive.
`Clc1ccc(CNc2nc(N3CCOCC3)nc(N3CCOCC3)n2)cc1` gave CYP2C9 inh 75, CD11b adhes inh inactive, Mac1 fbg enh inactive, CYP2C19 inh 77, CYP2C19 act inactive and CYP2C9 act inactive.
COc1cccc(-n2c(COc3ccc(C)cc3)nnc2SCC(N)=O)c1 was read as CYP2C9 inh inactive, CD11b adhes inh inactive, Mac1 fbg enh inactive, CYP2C19 inh 67, CYP2C19 act inactive and CYP2C9 act inactive.
`CC1(C(=O)N(c2ccccc2)C(C(=O)NC2CCCC2)c2ccccn2)CC(=O)N=C2C=CC=CN21` (stereo unspecified) gave CYP2C9 inh inactive, CD11b adhes inh inactive, Mac1 fbg enh inactive, CYP2C19 inh inactive, CYP2C19 act inactive and CYP2C9 act inactive.
CCCC(=O)Nc1sc(C)c(C)c1C(=O)Nc1cccc(C)c1 was read as CYP2C9 inh inactive, CYP2C19 inh inactive, CYP2C19 act inactive and CYP2C9 act inactive.
Screening CCCCNc1oc(-c2ccc(OC)cc2)nc1S(=O)(=O)c1ccccc1 returned CYP2C9 inh inactive, CD11b adhes inh inactive, Mac1 fbg enh inactive, CYP2C19 inh 54.5, CYP2C19 act inactive and CYP2C9 act inactive.
Screening CCOC(=O)C(CCCOc1cccc(CC)c1)C(=O)OCC returned CYP2C9 inh inactive, CD11b adhes inh inactive, Mac1 fbg enh inactive, CYP2C19 inh inactive, CYP2C19 act inactive and CYP2C9 act inactive.
Screening Cc1ccccc1N1CCN(C(=O)c2ccccc2NC(=O)C2CC=CCC2C(=O)O)CC1 (stereo unspecified) returned CYP2C9 inh inactive, CD11b adhes inh inactive, Mac1 fbg enh inactive, CYP2C19 inh inactive, CYP2C19 act inactive and CYP2C9 act inactive.
`Cc1noc(C)c1CN1C(=O)NC2(CCCCCCC2)C1=O` gave CYP2C9 inh inactive, CD11b adhes inh inactive, Mac1 fbg enh inactive, CYP2C19 inh 60.9, CYP2C19 act inactive and CYP2C9 act inactive.
Screening COc1ccc(C(C)=O)cc1COC(=O)c1cc(C)oc1C returned CYP2C9 inh 66, CD11b adhes inh inactive, Mac1 fbg enh inactive, CYP2C19 inh 61, CYP2C19 act inactive and CYP2C9 act inactive.
CC1(C)CC(=O)c2cnc(NC(=O)c3ccco3)nc2C1 was read as CYP2C9 inh inactive, CD11b adhes inh inactive, Mac1 fbg enh inactive, CYP2C19 inh inactive, CYP2C19 act inactive and CYP2C9 act inactive.
Screening CCOCCCNC(=O)CCCOc1ccccc1 returned CYP2C9 inh inactive, CD11b adhes inh inactive, Mac1 fbg enh inactive, CYP2C19 inh inactive, CYP2C19 act inactive and CYP2C9 act inactive.
`CCc1ccc2[nH]c(=O)c(CN(Cc3ccco3)S(=O)(=O)c3ccc4c(c3)OCCO4)cc2c1` gave CYP2C9 inh inactive, CD11b adhes inh inactive, Mac1 fbg enh inactive, CYP2C19 inh inactive, CYP2C19 act inactive and CYP2C9 act inactive.
For O=C(Nc1nc(-c2ccccc2)cs1)C1CCCN(S(=O)(=O)c2ccccc2)C1 (stereo unspecified) the results were CYP2C9 inh 69, CD11b adhes inh inactive, Mac1 fbg enh inactive, CYP2C19 inh inactive, CYP2C19 act inactive and CYP2C9 act inactive.
For CCOC(=O)c1cc(-c2ccccc2)sc1NC(=O)C(C)N1C(=O)c2ccccc2C1=O (stereo unspecified) the results were CD11b adhes inh inactive and Mac1 fbg enh inactive.
`Cc1ccc2c(c1)N(CCC(=O)NCc1ccccn1)C(=O)CO2` gave CYP2C9 inh inactive, CD11b adhes inh inactive, Mac1 fbg enh inactive, CYP2C19 inh 55.0, CYP2C19 act inactive and CYP2C9 act inactive.
Screening CCOc1ccc(NC(=O)C(c2ccccn2)N(C(=O)CCl)c2ccc(F)cc2)cc1 (stereo unspecified) returned CD11b adhes inh inactive and Mac1 fbg enh inactive.
`CCc1ccc(CCC(=O)Nc2ccccc2C(=O)O)o1` gave CYP2C9 inh 52, CD11b adhes inh inactive, Mac1 fbg enh inactive, CYP2C19 inh inactive, CYP2C19 act inactive and CYP2C9 act inactive.
Screening CCC(=O)Nc1ccc2c(c1)nc(CN1CCN(C(C)=O)CC1)n2C returned CYP2C9 inh inactive, CD11b adhes inh inactive, Mac1 fbg enh inactive, CYP2C19 inh inactive, CYP2C19 act inactive and CYP2C9 act inactive.
COC(=O)c1ccc(CSc2nc3ccccc3c(=O)n2CC(C)C)o1 was read as CYP2C9 inh 57, CD11b adhes inh inactive, Mac1 fbg enh inactive, CYP2C19 inh inactive, CYP2C19 act inactive and CYP2C9 act inactive.
Screening Cc1cc(C)n(-c2ccc(C(=O)OCC(=O)Nc3ccc(S(=O)(=O)N4CCOCC4)cc3)cc2)n1 returned CYP2C9 inh 71, CD11b adhes inh inactive, Mac1 fbg enh inactive, CYP2C19 inh 88, CYP2C19 act inactive and CYP2C9 act inactive.
For CCOc1ccc(S(=O)(=O)Nc2nc3ccccc3nc2N2CCN(C)CC2)cc1 the results were CYP2C9 inh 56.3, CD11b adhes inh inactive, Mac1 fbg enh inactive, CYP2C19 inh inactive, CYP2C19 act inactive and CYP2C9 act inactive.
Cc1ccc(OCCCC(=O)Nc2ccc(Br)cc2)cc1 was read as CYP2C9 inh inactive, CD11b adhes inh inactive, Mac1 fbg enh inactive, CYP2C19 inh inactive, CYP2C19 act inactive and CYP2C9 act inactive.
For CC(C)(C)c1nnc2sc(SCC(=O)c3cccs3)nn2c1=O the results were CYP2C9 inh 96, CD11b adhes inh inactive, Mac1 fbg enh inactive, CYP2C19 inh inactive, CYP2C19 act inactive and CYP2C9 act inactive.
`Cc1cc(NC(=O)CSc2nnc3c(C)cc4cc(C)c(C)cc4n23)no1` gave CYP2C9 inh inactive, CD11b adhes inh inactive, Mac1 fbg enh inactive, CYP2C19 inh inactive, CYP2C19 act inactive and CYP2C9 act inactive.

Bioassay records as filed in PubChem BioAssay.
